Screening results as filed in PubChem BioAssay.
KB-V1 MDR tox – KB-V1 MDR subline cytotoxicity; KB-V1 MDR cells viability, CellTiter-Glo, 72 h; Potency, µM (top dose mostly 46.1 µM), most hits filed as cytotoxic; actives 3.4% (n = 400,000); note: nearly all actives have a fitted effect of over 60% in size
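Following 72 h at 37 degrees C with compound, KB-V1 cell viability was read by CellTiter-Glo luminescence, medium being phenol-red-free DMEM plus 10% FBS; concentration-response parameters came from normalized, curve-fitted qHTS data.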
KB-3-1 tox – kills parental KB-3-1 adenocarcinoma cells | KB-3-1 viability, CellTiter-Glo ATP luminescence, 72 h | Potency, µM (series often up to 46.1 µM), usual class: cytotoxic | actives 1.4% (n = 400,000) | AID 1347075; note: nearly all actives have a fitted effect of over 60% in size
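Using CellTiter-Glo luminescence, growth of non-resistant KB-3-1 adenocarcinoma cells is assessed 72 h after pin-tool compound addition at 37 °C. Normalized responses across the concentration series yield fitted curves.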
MCF10A rerep – DNA re-replication induction in MCF 10a cells | MCF 10A DNA re-replication, Hoechst nuclear intensity, 48 h | Potency, µM (titrated, usually from 46.1 µM), actives largely listed as activators | actives 2.9% (n = 350,000) | AID 624296; note: nearly all actives have a fitted effect of over 50% in size
SW480 rerep – DNA re-replication induction in SW480 cells. Potency, µM (titrated, usually from 46.1 µM), most hits filed as activators. SW480 DNA re-replication, Hoechst DNA content imaging, 48 h. actives 1.8% (n = 340,000). AID 624297; note: nearly all actives have a fitted effect of over 55% in size
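Compounds, transferred as 23 nL by pin tool, were incubated with cells for 48 hr; DNA content per nucleus was then quantified by Hoechst staining and fluorescence plate imaging.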
ASM inhibitor – human S-ASM enzyme inhibition; P17405; placental ASM, HMU-PC fluorogenic substrate, 60 min; Potency, µM (top dose mostly 57.5 µM), most hits filed as inhibitors; actives 0.006% (n = 340,000); AID 504937
Target sequence (P17405 47-631 limits assumed): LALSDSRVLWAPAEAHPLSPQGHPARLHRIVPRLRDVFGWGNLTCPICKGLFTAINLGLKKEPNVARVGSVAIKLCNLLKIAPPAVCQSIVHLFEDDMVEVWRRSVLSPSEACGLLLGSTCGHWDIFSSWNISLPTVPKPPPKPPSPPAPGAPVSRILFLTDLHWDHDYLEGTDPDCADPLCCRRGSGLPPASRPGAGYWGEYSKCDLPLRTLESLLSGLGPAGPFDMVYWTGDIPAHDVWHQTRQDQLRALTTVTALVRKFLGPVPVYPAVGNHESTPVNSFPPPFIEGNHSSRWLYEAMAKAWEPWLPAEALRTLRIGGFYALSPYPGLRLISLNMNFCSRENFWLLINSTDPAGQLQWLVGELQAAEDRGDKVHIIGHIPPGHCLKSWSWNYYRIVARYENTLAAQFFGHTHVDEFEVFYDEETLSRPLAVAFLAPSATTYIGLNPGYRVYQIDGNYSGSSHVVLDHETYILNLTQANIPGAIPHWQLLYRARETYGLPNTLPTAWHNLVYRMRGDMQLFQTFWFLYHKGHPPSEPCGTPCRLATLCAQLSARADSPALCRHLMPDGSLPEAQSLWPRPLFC
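Human placenta-derived ASM enzyme was preincubated with compound for 10 minutes at room temperature, then given fluorogenic substrate HMU-PC0 (9 uM final) for 60 minutes at 37 °C; a pH 10 stop preceded fluorescence reading at Ex 386/Em 447 nm.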
Giardia killer – kills Giardia lamblia. actives 0.15% (n = 340,000). activity change, % at 7.66 µM, hits read low. AID 540267. Giardia lamblia trophozoite viability; in the data active = activity change below about -80%; inconclusive = between about -30% and that limit;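 note: parasites exposed to compound for two days anaerobically before the ATP read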
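Media and compound were dispensed first, then trophozoites at 100 cells/well; plates sat 48 hrs at 37 deg C without oxygen before ATP luminescence reagent was added and read after 15-30 min at room temperature.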
Large screens that a line does not name were inactive. In the library only some 6.9% were active in any assay of this set; here they are far more common. Unless noted, calls come from the whole dose curve; as a rule, active = well fitted curve in the direction sought with a large enough effect; inconclusive = small, poorly fitted or top-dose-only effect, or another doubt; inactive = no such curve, though single readings can be large; an effect the other way counts as inactive or inconclusive.

Cc1ccc(-n2nc3c(N4CCC(C(=O)NCc5ccccc5C)CC4)nnc(C)c3c2C)cc1	KB-V1 MDR tox inconclusive, KB-3-1 tox inconclusive, MCF10A rerep inconclusive
O=C(NCc1ccco1)c1cccc2c1C(=O)c1ccc(N3CCC(Cc4ccccc4)CC3)cc1S2(=O)=O	MCF10A rerep inconclusive, SW480 rerep inconclusive
C#CCSC1=C(C#N)C(c2cccs2)C(C(=O)OCC)=C(C)N1 (centres undefined)	KB-V1 MDR tox 10µM
CCc1nc(SCC(=O)Nc2ccc3c(c2)OCCO3)c2oc3ccccc3c2n1	KB-V1 MDR tox 20.6µM, KB-3-1 tox inconclusive, MCF10A rerep 23.1µM
COc1cc(CN2C[C@@H](CO)O[C@@H](n3cnc4c(NCc5ccco5)ncnc43)C2)cc(OC)c1OC	none (no result: MCF10A rerep, SW480 rerep, ASM inhibitor, Giardia killer)
Cc1ccc(NC(=S)Nc2ccc(C(C)C)cc2)cc1S(=O)(=O)N1CCCCCC1	KB-V1 MDR tox 15µM, MCF10A rerep inconclusive, SW480 rerep inconclusive (no result: ASM inhibitor)
N#C/C(=N\Nc1cccc([N+](=O)[O-])c1)C(=O)c1ccc(Br)cc1	KB-V1 MDR tox 1.5µM, KB-3-1 tox 3.7µM, MCF10A rerep inconclusive, ASM inhibitor inconclusive
O=C1Nc2ccccc2/C1=C/c1ccccc1F	MCF10A rerep inconclusive, SW480 rerep inconclusive
CN(C)CCNC(=O)c1ccccc1	none
CC[C@H](CO)NCCN[C@@H](CC)CO	none (no result: KB-V1 MDR tox, KB-3-1 tox, ASM inhibitor, Giardia killer)
O=C(O)COc1ccccc1/C=C1\SC(=Nc2ccc(F)cc2)N(c2ccc(F)cc2)C1=O	KB-V1 MDR tox inconclusive, MCF10A rerep 6.51µM, SW480 rerep inconclusive
Cc1cccc(C(=O)Nc2ccc(C(=O)/C=C/c3cccnc3)cc2)c1	KB-V1 MDR tox inconclusive, MCF10A rerep inconclusive, SW480 rerep 21µM
CN1C/C(=C/c2ccncc2)C(=O)/C(=C/c2ccncc2)C1	MCF10A rerep inconclusive, SW480 rerep 23µM
CN(C)c1ccc(-c2n[nH]c(=S)n2-c2ccccc2)cc1	none
Cc1cc(N2CCN(c3ccccc3)CC2)nc(-n2nc(C)cc2C)n1	KB-V1 MDR tox 2.59µM, MCF10A rerep inconclusive, SW480 rerep inconclusive
CCc1ccc(OCC(=O)NC(NC(=S)Nc2ccccc2C)C(Cl)(Cl)Cl)cc1 (centres undefined)	KB-V1 MDR tox inconclusive, KB-3-1 tox inconclusive, MCF10A rerep 18.4µM
CCOC(=O)c1[nH]c(C)c(C(=O)Nc2cccc(Cl)c2C)c1C	KB-V1 MDR tox 6.51µM, KB-3-1 tox 5.8µM, MCF10A rerep 8.2µM, SW480 rerep 11.6µM
CCOc1ccc(-n2c(SCC(N)=O)nc3c(oc4ccccc43)c2=O)cc1	none (no result: MCF10A rerep, SW480 rerep, ASM inhibitor, Giardia killer)
CCOc1ccc(CCNC(=O)C2CCCN(S(=O)(=O)N(C)c3ccc(F)cc3)C2)cc1 (centres undefined)	none (no result: MCF10A rerep, SW480 rerep, ASM inhibitor, Giardia killer)
CCn1cc(C2=NC(c3ccccc3)CO2)c2ccccc21 (centres undefined)	KB-V1 MDR tox inconclusive, KB-3-1 tox 8.2µM, MCF10A rerep inconclusive
O=C(NC1CCCCC1)c1ccc(S(=O)(=O)N2CCCC2)cc1	KB-V1 MDR tox 16µM
COc1cc(C2C3=C(CCCC3=O)Nc3ccc4ncccc4c32)ccc1O (centres undefined)	KB-3-1 tox inconclusive, MCF10A rerep 15µM, SW480 rerep 23µM
CCN(CC)S(=O)(=O)c1ccc2c(c1)c(=O)c(C(=O)NCc1cccs1)cn2C	KB-V1 MDR tox 6.5µM
COc1ccc(-c2nc(CS(=O)CC(=O)NCCc3ccccc3)c(C)o2)cc1OC (centres undefined)	none (no result: MCF10A rerep, SW480 rerep, ASM inhibitor, Giardia killer)
COc1ccc(NC(=O)C(=O)NCCC2CCCCN2S(=O)(=O)c2ccc(F)cc2)cc1 (centres undefined)	KB-3-1 tox inconclusive, SW480 rerep inconclusive
CCOc1ccc(OCC(=O)OCC(=O)NNC(=O)c2ccc([N+](=O)[O-])cc2)cc1	none
COc1cc(C(=O)N2CCN(S(=O)(=O)c3ccc(F)cc3)CC2)cc(OC)c1OC	KB-V1 MDR tox 21µM
COc1cc(/C=N/n2cnc3scc(-c4cccs4)c3c2=O)cc(OC)c1OC	KB-V1 MDR tox inconclusive, KB-3-1 tox 4.6µM, SW480 rerep inconclusive
CCN(C(=O)c1cccs1)c1nc(-c2ccc(OC)cc2)cs1	MCF10A rerep inconclusive, SW480 rerep inconclusive
O=C(c1ccccc1)C(CCC(CN1CCOCC1)C(=O)c1ccccc1)CN1CCOCC1 (centres undefined)	KB-V1 MDR tox 5.8µM, KB-3-1 tox 5.8µM, MCF10A rerep 4.6µM, SW480 rerep inconclusive
COc1ccc(-c2cn[nH]c2-c2ccc(OCc3ccccc3)cc2O)cc1	MCF10A rerep 13µM, SW480 rerep inconclusive, ASM inhibitor inconclusive
CCOC(=O)c1cc(-c2ccc(F)cc2)n(CCC(=O)NC2CCCCC2)c1C	KB-V1 MDR tox inconclusive (no result: MCF10A rerep, SW480 rerep, ASM inhibitor, Giardia killer)
CC1(C)CC(N=c2cc(-c3ccccc3)oc3ccc(Cl)cc23)CC(C)(C)N1	KB-V1 MDR tox inconclusive, KB-3-1 tox 21µM, MCF10A rerep inconclusive, SW480 rerep inconclusive, Giardia killer inconclusive
C/C(=N\NC(=O)C1(C)CC1(Br)Br)c1ccc([N+](=O)[O-])cc1 (centres undefined)	none
[O-][N+]12CCCc3cccc(c31)CCC2	none (no result: MCF10A rerep, SW480 rerep, ASM inhibitor, Giardia killer)
Cc1nc2ccc(NC(=S)N3CCOCC3)cc2nc1C	none
O=C(Nc1ccccc1)[C@@H]1CC=C[C@@H]2CCN(Cc3ccccc3)C(=O)[C@@H]21	KB-V1 MDR tox inconclusive, MCF10A rerep inconclusive, Giardia killer inconclusive
O=C(NC12CC3CC(CC(C3)C1)C2)c1ccc([N+](=O)[O-])o1	KB-3-1 tox 5.2µM, MCF10A rerep 8.2µM, SW480 rerep inconclusive, Giardia killer -93
Cc1ccc(Cl)cc1N1CCN(C(=O)c2ccc3c(c2)N(Cc2ccccc2F)C(=O)c2ccccc2S3=O)CC1 (centres undefined)	none (no result: MCF10A rerep, SW480 rerep, ASM inhibitor, Giardia killer)
COc1ccccc1N1CCN(c2ncnc3c2cnn3-c2cccc(Cl)c2)CC1	KB-V1 MDR tox inconclusive (no result: MCF10A rerep, SW480 rerep, ASM inhibitor, Giardia killer)
Cc1cccc(OCCn2nnc3sc4c(c3c2=O)CCCC4)c1	none (no result: MCF10A rerep, SW480 rerep, ASM inhibitor, Giardia killer)
Oc1c(C(Nc2cccnc2)c2ccc(C(F)(F)F)cc2)ccc2cccnc12 (centres undefined)	none (no result: MCF10A rerep, SW480 rerep, ASM inhibitor, Giardia killer)
Cc1ccc(OCC(=O)Nc2ccc(F)cc2)c([N+](=O)[O-])n1	KB-V1 MDR tox inconclusive, Giardia killer inconclusive
O=C(N/N=C\c1ccc(Cl)s1)c1ccc(Cn2cccn2)o1	KB-3-1 tox inconclusive
COCCNC(=O)/C(C#N)=C/c1ccc(O)c([N+](=O)[O-])c1	Giardia killer inconclusive
O=C(O)c1ccc(-c2ccc(/C=N/Nc3ccc([N+](=O)[O-])cc3)o2)cc1	MCF10A rerep 18µM, SW480 rerep 18µM
C=CCn1c(=N)c(C(=O)NCCCOC)cc2c(=O)n3cc(C)ccc3nc21	KB-V1 MDR tox inconclusive, MCF10A rerep 8.2µM, SW480 rerep inconclusive
O=C(Nc1ccnn1C1CCN(Cc2cccc(O)c2)CC1)C1CCCC1	none
O=C(NCCc1ccccc1)c1ccc(Nc2nc3ccccc3n3nnnc23)cc1	none (no result: MCF10A rerep, SW480 rerep, ASM inhibitor, Giardia killer)
COc1cc(NS(=O)(=O)c2ccc(C(=O)O)cc2)c2nc(C)ccc2c1	none (no result: KB-V1 MDR tox, KB-3-1 tox, MCF10A rerep, SW480 rerep, ASM inhibitor)
N/C(Cc1ccc([N+](=O)[O-])cc1)=N\OC(=O)c1cccc(Br)c1	MCF10A rerep inconclusive, SW480 rerep 12µM, Giardia killer inconclusive
CCCCc1ccc(NC(=S)NCc2cccnc2)cc1	KB-V1 MDR tox 15µM, KB-3-1 tox inconclusive, MCF10A rerep inconclusive
COC(=O)C(C)SC1=N/C(=C/c2ccc(-n3cncn3)cc2)C(=O)N1 (centres undefined)	MCF10A rerep 16µM, SW480 rerep inconclusive
CCCC(O)c1nc2ccccc2n1Cc1ccccc1OC (centres undefined)	none (no result: MCF10A rerep, SW480 rerep, ASM inhibitor, Giardia killer)
CCN(CC)S(=O)(=O)c1cc(NC(=O)C(C)N(C)CC(=O)Nc2c(C)cccc2C)ccc1C (centres undefined)	KB-V1 MDR tox 5.17µM, KB-3-1 tox inconclusive
COc1ccc(NC(=O)CSC2=C(C#N)C(c3ccco3)C(C(=O)Nc3nc4ccccc4s3)=C(C)N2)cc1 (centres undefined)	KB-3-1 tox inconclusive, MCF10A rerep inconclusive, SW480 rerep 9.2µM
C(=Nn1cnnc1)c1ccc2c(c1)CCC2	KB-V1 MDR tox inconclusive, KB-3-1 tox 16.4µM (no result: MCF10A rerep, SW480 rerep, ASM inhibitor, Giardia killer)
CCN(CC)CC(=O)Nc1ccc(-c2nc3cc(NC(=O)CN(CC)CC)ccc3o2)cc1	KB-V1 MDR tox 18µM, KB-3-1 tox inconclusive, Giardia killer inconclusive
